ssDAF12 agonist = activates DAF-12 receptor from parasite S. stercoralis. HEK293 ssDAF-12/GRIP1 lit1-tk-luc reporter, luminescence; % of 3 µM dafachronic acid response. activation, % at 6.8 µM. 370,000 compounds, 1% hits;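 active = activation above the mean over all tested compounds plus 3 SD, cut at about 0.9% in these data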
DAX1 inh-1 = blocks DAX1 repression of SF-1 activated StAR promoter; HEK293T StAR-luciferase reporter, SF-1/DAX-1 repression relief; 370,000 compounds, 1.1% hits; inhibition, % at 6.8 µM; AID 652010;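 active = inhibition above the mean over all tested compounds plus 3 SD, cut at about 3.6% in these data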;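 also: higher inhibition means more luminescence from relief of DAX-1 repression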
hcDAF12 agonist = H. contortus DAF-12 activation, primary screen | HEK293 hcDAF-12 lit1-tk-luc reporter, luminescence; 0% DMSO, 100% Δ7-dafachronic acid | activation, % at 6.8 µM | 370,000 compounds, 1.4% hits | AID 652067;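 active = activation above the mean of all tested compounds plus 3 SD, cut at about 5.5% in these data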
DAX1 inh-2 = inhibits human nuclear receptor DAX1. P51843. HEK293 Gal4-DAX1 luciferase reporter, luminescence. inhibition, % at 6.75 µM. 340,000 compounds, 0.99% hits. AID 504766;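 active = inhibition above the mean over all tested compounds plus 3 SD, cut at about 4.2% in these data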;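 also: inhibition shows as a rise in luminescence from relieved DAX1 repression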
GAA850 FXN act = frataxin GAA850 promoter activation; HEK293 lucGAA850 FXN promoter luciferase reporter, 24 h; percent of 10 µM SAHA response; activation, % at 6 µM; 360,000 compounds, 0.56% hits; AID 540364;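 active = activation above the average of all compounds screened plus 3 SD, cutoff fixed separately per campaign, cut at about 7.5% in these data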
hgDAF-12 ag = agonists of H. glycines DAF-12 nuclear receptor | AID 687014 | activation, % at 6.8 µM | HEK293 GAL4-hgDAF12 UAS-luciferase reporter, agonist luminescence; normalized to butyrate control | 370,000 compounds, 1.8% hits;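 active = activation above a cutoff set at the mean of all screened compounds plus 3 SD, cut at about 10% in these data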
LXR ag = LXR-beta agonism as hcDAF-12 counter-screen. shares compounds with hcDAF12 agonist. HEK293 Gal4-LXR tk-luc reporter, luminescence, 24 h; normalized: DMSO 0%, positive control 100%. activation, % at 6.8 µM. 3,400 tested, under 10 active;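 active = mean percent activation of the reporter above a cutoff set as the average over tested compounds plus their standard deviation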
Target sequence (P55055 whole entry, looked up, the tested form may be a part): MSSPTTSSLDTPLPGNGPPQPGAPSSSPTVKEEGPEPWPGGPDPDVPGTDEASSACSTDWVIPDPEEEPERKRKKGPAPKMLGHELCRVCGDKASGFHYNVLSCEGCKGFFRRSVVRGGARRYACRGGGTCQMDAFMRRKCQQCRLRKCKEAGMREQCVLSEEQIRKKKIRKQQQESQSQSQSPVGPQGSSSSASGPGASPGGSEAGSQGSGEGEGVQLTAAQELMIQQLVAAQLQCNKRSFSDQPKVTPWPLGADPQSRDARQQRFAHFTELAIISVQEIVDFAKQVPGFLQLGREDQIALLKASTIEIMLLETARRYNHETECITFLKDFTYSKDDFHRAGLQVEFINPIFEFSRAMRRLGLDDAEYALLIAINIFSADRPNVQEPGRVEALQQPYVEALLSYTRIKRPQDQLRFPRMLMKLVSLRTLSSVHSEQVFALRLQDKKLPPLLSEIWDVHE
hcDAF12 ag = confirmation of H. contortus DAF-12 agonists | shares compounds with hcDAF12 agonist | HEK293 hcDAF-12 lit1-tk-luc reporter, luminescence; % of Δ7-dafachronic acid response | activation, % at 6.8 µM | 3,400 compounds, 61% hits;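 active = mean activation across triplicate tests above the threshold derived from the earlier primary screen, cut at about 5.5% in these data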
Numbers stand for hits; – = inactive; · = not tested or not shown. This is a sample that favours compounds with a hit; in the whole collection about 4.5% have one here.

SMILES	ssDAF12 agonist	DAX1 inh-1	hcDAF12 agonist	DAX1 inh-2	GAA850 FXN act	hgDAF-12 ag	LXR ag	hcDAF12 ag
CC(OC(=O)Cn1[nH]c(=O)c2ccccc2c1=O)C(=O)Nc1ccc(F)cc1Cl (stereo not given)	–	–	–	–	–	–	·	·
Cc1cc(C)cc(N(CC(=O)NC2CCC(C)CC2)S(=O)(=O)c2ccc(Cl)s2)c1 (stereo not given)	–	–	–	·	·	–	·	·
COc1cccc(-c2nnc(SCC(=O)Nc3ccc(Oc4ccccc4)cc3)n2Cc2ccco2)c1	–	–	–	·	·	–	·	·
Cc1cc(NC(=O)c2ccc(F)cc2)n(C)n1	–	–	–	–	–	–	·	·
COc1ccc(-n2c(SCC(=O)Nc3ccc4c(c3)OCO4)nc3sc4c(c3c2=O)CCCC4)cc1	–	–	–	·	·	–	·	·
CCCc1cc2c(=O)c(-c3nc4ccccc4s3)c(COCC(=O)O)oc2cc1O	0.9	–	6.8	–	–	–	–	7.7
Cc1ccc(NC(=O)N2CCc3ccccc3C2)cc1	–	–	7.4	–	–	–	–	6.7
CCC(=O)Oc1ccc(-c2cnc3ccccc3n2)cc1	–	–	7.1	–	–	11	–	10
COc1ccc(-c2ccn(-c3cccc(F)n3)n2)cc1	–	–	–	–	–	–	·	·
C[C@H]1[C@@H](NC(=O)C2CCOC2)CC[C@@]23CCCN2C(=O)CCC[C@@H]13 (stereo not given in full)	–	·	–	·	·	–	·	·
COc1ccc2nc(NC(=O)CSCc3c(C)noc3C)sc2c1	–	–	–	–	–	–	·	·
COc1ccc(-c2nnc3c4ccccc4c(C)nn23)cc1	–	–	6.7	–	–	–	–	5.7
C/C(=N\NC(=O)c1cc(C)oc1C)c1ccc2ccccc2c1	–	–	7.2	4.4	–	11	–	–
Cn1c(Nc2ccccc2)nc2ccccc21	–	–	–	–	–	–	·	·
c1ccc(CSc2nnc(-c3cccnc3)o2)cc1	–	–	–	–	–	–	·	·
CC(=O)Nc1sc2c(c1-c1nc3ccccc3s1)CNC2	1.6	·	16	·	·	–	–	9.8
Cc1cc(C)c2oc(-c3ccc(Cl)c(NC(=O)c4ccc(C#N)cc4F)c3)nc2c1	–	–	6.6	–	–	–	–	5.7
CCOC(=O)C1(C)CCN1C(=O)c1ccccc1OC(F)(F)F (stereo not given)	–	–	–	·	–	–	·	·
COc1ccc([C@@H]2[C@@H]3C(=O)N(C(C)(C)C)C(=O)[C@@H]3[C@]3(Cc4ccc(Cl)cc4)C(=O)N(c4ccc(Br)cc4)C(=O)N23)cc1	–	–	–	–	–	–	·	·
COc1ccc(S(=O)(=O)Nc2c(C(=O)O)[nH]c3ccccc23)cc1OC	2.0	–	7.9	–	–	–	–	–
Cc1cc(C)nc(N2CCC(C(=O)N(C)CCc3ccccn3)CC2)n1	–	–	–	·	·	–	·	·
Cc1cccc2nc3ccccc3cc12	–	–	–	–	–	–	·	·
Cc1cc(C)cc(-n2c(C)cc(C(=O)CSc3nnnn3C)c2C)c1	–	–	–	–	–	–	·	·
O=C(C=Cc1ccco1)c1ccco1	–	–	–	–	–	–	·	·
CN1CCCN(S(=O)(=O)c2ccc3c(c2)n(C)c(=O)c(=O)n3C)CC1	–	–	–	·	·	–	·	·
SMILES	ssDAF12 agonist	DAX1 inh-1	hcDAF12 agonist	DAX1 inh-2	GAA850 FXN act	hgDAF-12 ag	LXR ag	hcDAF12 ag
Cc1cc2ncc(-c3cccs3)nc2cc1C	2.1	–	15	–	–	18	–	18
CCCN(CC1CC1)C(=O)CNc1nnnn1-c1ccccc1	–	–	–	·	·	–	·	·
CC(=O)n1cc(/C=N/NC(N)=S)c2ccccc21	–	–	–	–	–	–	·	·
Cc1ccccc1N1CC(=O)N(c2ccccc2C)CC1=O	–	–	–	–	–	–	·	·
Cc1cccc(-n2ncc3c(NCCCO)ncnc32)c1	–	–	6.6	–	–	12	–	–
O=C(NP(=O)(N1CCOCC1)N1CCOCC1)C1=C(N2CCOCC2)/C(=C\c2ccccc2)CC1	–	–	–	–	–	–	·	·
COc1ccc(-c2noc(C3CCCN(C(=O)Nc4cccc(C)c4)C3)n2)cc1 (stereo not given)	–	–	–	·	·	–	·	·
COc1cccc(/C=C(\C#N)c2nc3ccccc3[nH]2)c1OCC(=O)O	–	–	–	–	–	–	·	·
O=C(NC(=S)Nc1cccnc1Cl)c1ccc(Cl)cc1	1.1	–	10	–	–	15	–	15
CCOC(=O)C1=C(CSc2nc(-c3ccccc3)ccc2C#N)OC(N)=C(C#N)C1c1cccnc1 (stereo not given)	1.3	–	7.2	–	–	12	–	9.4
Cn1c(SCC(=O)NCC2CCCO2)nnc1-c1c[nH]c2ccccc12 (stereo not given)	–	–	–	–	–	–	·	·
CCOc1ccc(C(=O)NCCc2ccccc2)cc1	–	5.7	6.6	–	–	–	–	9.2
Cc1ccc(NC(=O)[C@H](C)NC(=O)C2CCN(C(=O)[C@@H](N)C(C)C)CC2)cc1	–	–	–	–	–	–	·	·
Cc1c(C(=O)Oc2ccc(-c3cnc4ccccc4n3)cc2)cccc1[N+](=O)[O-]	–	–	–	–	–	–	·	·
O=C(NCCc1c[nH]c2ccccc12)c1cnc2sccn2c1=O	1.4	–	8.6	–	–	–	–	8.9
Cc1ccc(C(=O)Nc2cccc3cccnc23)cc1C	–	–	9.7	–	–	–	–	8.8
Cn1c(O)c(N=Nc2nc(-c3ccccc3)cs2)c2ccccc21	–	–	12	–	–	–	–	7.4
COc1ccc(Nc2nccc3c2ncn3C)cc1	–	–	6.6	–	–	11	–	–
O=C(Nc1cccc2cccnc12)c1ccc(Cl)cc1	1.2	–	6.7	–	–	–	–	7.6
CCOC(=O)N1N=C(c2ccc(OC)cc2)CC1(O)C(F)(F)F (stereo not given)	1.8	4.1	7.9	–	–	–	–	6.4
CCCCCCCCN1C(=O)[C@@H](CC(=O)NCCCOCCCC)C[C@@]2(C(=O)OC)C1=C[C@H](C1CCCC1)O[C@@H]2C	–	–	–	·	·	–	·	·
COc1cccc(-c2nc(-c3ccccc3)no2)c1	2.0	3.8	9.4	–	–	19	–	15
COc1ccc(-c2nnc(SCC(=O)Nc3cccc4ccccc34)n2Cc2ccco2)cc1	–	–	–	·	·	–	·	·
Cc1ccc(NC2=Nc3ccccc3CS2)cc1	1.6	–	15	–	–	19	–	14
N/C(=N\OC(=O)c1cccc(Cl)c1)c1ccccn1	–	3.9	13	–	–	–	–	8.2
O=C(Nc1cccc([N+](=O)[O-])c1)c1ccccc1	–	–	–	–	–	–	·	·

High-throughput results from PubChem BioAssay.
